Reference: PubChem BioAssay (NCI)
Compounds without any hit were thinned out: in the full panel of roughly 79,000, 15% have a hit. A number with no mark means an inactive call. The source made the active and inactive calls. Rule as the data show it: active = growth inhibition above about 70%; inactive = the rest.

assay: NCI Yeast Anticancer Drug Screen. Data for the sgs1 mgt1 strain (AID 161);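 also: 0% = growth of cultures given vehicle only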; conditions: S. cerevisiae sgs1 mgt1 strain, at 5.0 µM (retest, dose inferred, filed as 0.5), hits give high values
In short: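 Genetically altered yeast, compound exposure, growth inhibition relative to vehicle.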

Compound | growth inhibition
Clc1ccc(OCC(Cn2ccnc2)c2ccc(Cl)cc2)cc1 (centres undefined) | 70% (active)
CC(C)C(CC(C)(C)C)OC(=O)Nc1cccc2ccccc12 (centres undefined) | 0%
CC(=O)OC[C@@]1(C)[C@@H]2CC[C@]3(C)[C@H](C(=O)C=C4[C@@H]5CC(C)(C)CC[C@]5(C(=O)O)CC[C@]43C)[C@@]2(C)CC[C@@H]1OC(C)=O | 28%
CCOC(=O)C[n+]1c(C)sc2ccccc21 | 0%
O=[N+]([O-])c1ccc(/C=N/O)s1 | -7%
C=C(C)COc1ccccc1C(OCC)OCC | 3%
CCCCCCCCCCCCCC1OC(=O)C(C)=C1C(=O)O (centres undefined) | -2%
CC(C)C(Sc1nc(-c2ccccc2)c(-c2ccccc2)[nH]1)c1n[nH]c(=S)n1-c1ccccc1 (centres undefined) | -13%
Cc1ccc(-c2c(C#N)c(S)n(NS(=O)(=O)c3ccccc3)c(=O)c2C#N)cc1 | 32%
O=C(c1ccccc1)c1ccc2c(c1Cl)C(=O)c1ccccc1C2=O | 0%
COc1cccc(C2c3cc4c(cc3OC(O)C2C)OCO4)c1O (centres undefined) | 1%
CCC[N+]1=C(/C=C/c2ccc3cccnc3c2O)C(C)(C)c2ccccc21 | 10%
O=C(/C=C/c1ccccc1Cl)c1ccc(F)cc1 | -1%
CCN(CC)C(=S)N=Nc1c(O)[nH]c2ccccc12 | 81% (active)
C[CH2][Sn]([CH2]C)([O]C(=O)c1ccccc1OC)[O][Sn]([CH2]C)([CH2]C)[O]C(=O)c1ccccc1OC | 33%
CCCCCCCCCCCCCCCC[N+](C)(C)C(C)c1ccc(OC)cc1 (centres undefined) | 98% (active)
S=C(NCCc1ccccc1)N/N=C/c1ccc(Cl)cc1 | 54%
Cc1cc(Nc2ccc(O)c(CN3CCN(Cc4cc(Nc5cc(C)nc(N)n5)ccc4O)CC3)c2)nc(N)n1 | 5%
CC1C[N+](C)(C)C(C)C(=O)C1(c1ccccc1)c1ccccc1 (centres undefined) | -23%
O=C1C(Cl)=C(Cl)C(=O)C2CC=CCC12 (centres undefined) | 92% (active)

Compound | growth inhibition
C/C(=N/O)c1ccc2c(c1)C(C)c1ccccc1-2 (centres undefined) | -59%
c1ccc(N/N=C2/CCCC3/C(=N\Nc4ccccc4)CCCC23)cc1 (centres undefined) | 13%
CCCC(C)C/C(C)=C\C(C)(C)C1CC(=O)N(CC)C1=O (centres undefined) | -3%
COC(C(=O)C1=C2Oc3c4c(cc(O)c3C(=O)C2C2=C(CCCC2)C1=O)OC(C)(C)C=C4)C(C)CCC=C(C)C (centres undefined) | 3%
Cc1cc(Br)c(NC(=O)CBr)cc1C | -1%
Cc1ccc(S(=O)(=O)OCCCCOS(=O)(=O)c2ccc(C)cc2)cc1 | -6%
Cc1ccc([N+](=O)[O-])c2c(NCCCN(C)C)c3ccccc3nc12 | 93% (active)
CCOC(=O)c1c(N2CCCC2)nsc1Nc1ccc(F)cc1 | 13%
CC(=O)[C@H]1CC[C@H]2[C@@H]3CC[C@H]4C[C@@H](N5CCOCC5)CC[C@]4(C)[C@H]3CC[C@]12C | 70% (active)
CC(C)CCCC(C)C1CCC2C3CCC4=CC(O)CCC4(C)C3CCC12C (centres undefined) | -2%
Nc1ccccc1SC(/C=C/NNC1=NC(c2ccccc2)C(c2ccccc2)=NN1)c1ccccc1 (centres undefined) | 19%
CCOC(=O)C1=C(c2ccccc2)OC(N)=C(C#N)C1c1ccc(C)cc1 (centres undefined) | 10%
COC1CC(OC(=O)c2ccccc2)C2OC(c3ccccc3)OCC2O1 (centres undefined) | 1%
O=C(/N=C1\N=Nc2nc(C(C(=O)c3cccs3)c3nc4n(c3O)/C(=N/C(=O)Nc3ccc(Cl)cc3)N=N4)c(O)n21)Nc1ccc(Cl)cc1 (centres undefined) | -1%
C=CCNC(=S)N/N=C(\CCC)c1ccccn1 | 99% (active)
O=C(c1cc2c(C(F)(F)F)onc2c2ccccc12)C(F)(F)F | -8%
O=C1C=CC(=O)C2C1Cc1ccccc1C2c1ccccc1 (centres undefined) | 58%
CC1SC2(C(=O)Nc3ccc([N+](=O)[O-])cc32)N(c2ccc(Cl)cc2)C1=O (centres undefined) | -1%
CC(=O)OCCn1c2nc(=O)[nH]c(=O)c-2nc2cc(C)c(C)cc21 | 1%
